In PubChem BioAssay (NCATS):
A number with no mark means an inactive call. The call rests on the fitted dose curve; in most records, active means well fitted curve in the direction sought with a large enough effect; inconclusive means small, poorly fitted or top-dose-only effect, or another doubt; inactive means no such curve, though single readings can be large or run the other way.

What follows are compounds tested against Methanococcus maripaludis chaperonin (MmCpn) (UniProt Q6LX38) (assay: High-Throughput Screening for Modulators of Cytosolic Chaperonin Activity: MmCpn Primary Screen (AID 488978; further: 0% is about no effect)). Settings: Purified MmCpn ATPase activity, ADP HTRF detection, 10 min; series mostly up to 76.9 µM; activity change, negative = inhibition: at the top concentration.
Method in brief: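 ATPase activity of 50 nM MmCpn was assayed with 30 uM ATP, 10 minutes at 37C, after a 5 min compound preincubation at room temperature. ADP production was read as HTRF emission at 590 and 665 nm.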

Methanococcus maripaludis chaperonin (MmCpn), sequence (Q6LX38 1-543): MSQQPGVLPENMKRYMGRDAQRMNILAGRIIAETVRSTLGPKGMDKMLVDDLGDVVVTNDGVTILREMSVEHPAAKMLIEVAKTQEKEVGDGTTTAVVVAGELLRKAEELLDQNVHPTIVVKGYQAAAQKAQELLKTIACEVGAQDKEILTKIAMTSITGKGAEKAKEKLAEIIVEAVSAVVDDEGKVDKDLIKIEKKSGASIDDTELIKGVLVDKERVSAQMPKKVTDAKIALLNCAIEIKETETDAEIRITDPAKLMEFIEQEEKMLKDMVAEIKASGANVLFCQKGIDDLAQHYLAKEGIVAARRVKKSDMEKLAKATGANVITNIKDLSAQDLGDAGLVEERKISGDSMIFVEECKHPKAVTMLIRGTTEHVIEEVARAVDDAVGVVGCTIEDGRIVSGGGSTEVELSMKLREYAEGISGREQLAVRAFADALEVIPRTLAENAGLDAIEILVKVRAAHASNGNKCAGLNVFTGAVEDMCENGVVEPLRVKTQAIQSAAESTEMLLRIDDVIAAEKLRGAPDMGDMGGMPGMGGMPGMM

Row | SMILES | activity change, negative = inhibition
1 | CN(C)CCCO[C@@H]1[C@H]2OC(C)(C)O[C@H]2O[C@@H]1[C@H](O)CO | -11%
2 | CC(C)NC[C@@H](O)c1ccc(O)c(O)c1 | 0.217%
3 | CN1CCc2ccccc2Cc2[nH]c3ccccc3c2CC1 | 1.15%
4 | CC[C@@H](C)[C@H]1O[C@]2(CC[C@H]1C)C[C@@H]1C[C@@H](CC=C(C)[C@@H](O[C@H]3C[C@H](OC)[C@@H](O[C@H]4C[C@H](OC)[C@@H](O)[C@H](C)O4)[C@H](C)O3)[C@@H](C)C=CC=C3CO[C@@H]4[C@H](O)C(C)=C[C@@H](C(=O)O1)[C@]34O)O2 | -0.776%
5 | Nc1nc(SCc2ccc([N+](=O)[O-])cc2)c2ncn([C@@H]3O[C@H](CO)[C@@H](O)[C@H]3O)c2n1 | 3.14%
6 | Oc1ccccc1O | -0.774%
7 | CN(C)c1ccc(/C=C2\C(=O)Nc3ccccc32)cc1 | -2.6%
8 | C=C[C@H]1CN2CC[C@@H]1C[C@@H]2[C@@H](O)c1ccnc2ccc(OC)cc12 | 0.468%
9 | CN=c1nc(-c2ccccc2)n(-c2ccccc2)s1 | 0.637%
10 | CO/N=C(\C(=O)N[C@@H]1C(=O)N2C(C(=O)O)=C(COC(C)=O)CS[C@H]12)c1csc(N)n1 | -0.635%
11 | O=c1[nH]c2cc(C(F)(F)F)ccc2n1-c1cc(C(F)(F)F)ccc1O | 2.86%
12 | NC(=S)c1ccc[n+]([C@@H]2O[C@@H](COP(=O)([O-])OP(=O)(O)OC[C@H]3O[C@@H](n4cnc5c(N)ncnc54)[C@H](OP(=O)(O)O)[C@@H]3O)C(O)C2O)c1 (stereo partly drawn) | 0.821%
13 | NC(N)=NC(=O)c1nc(Cl)c(N2CCCCCC2)nc1N | 2.48%
